In the OligoGym collection one finds sensor-assay potency score (higher = more potent) data, which are given here for 39 sequences.
Also: reference of the scale not given here.

In one experiment the target is ARHGAP5. Briefly: pooled miR-30 sensor sort-seq; sequence = guide strand. The conditions noted are these: shRNA.
Sequence TAAGGTTGCATGCAGCAGCAGC came in with a sensor-assay potency score (higher = more potent) of -0.593.

The sequence TTGCACAACATTATCAACTCAC displayed a sensor-assay potency score (higher = more potent) of 0.731.

For TGAAGTATACTACTGAACCCTG, the sensor-assay potency score (higher = more potent) is -0.25.

TTTATGTTGCTGACTAACCCTG displayed a sensor-assay potency score (higher = more potent) of -0.695.

Regarding TTTTTGTCCAAATCCAGCCTGT, the sensor-assay potency score (higher = more potent) is -0.169.

TAAACCTCTCCAGTCATGCTTA: the sensor-assay potency score (higher = more potent) was -0.431.

Turning to TTGCTTTTTGTCCAAATCCAGC, the sensor-assay potency score (higher = more potent) is -1.64.

Consider ATGATCTTGATCAAACTGCTTT, for which the sensor-assay potency score (higher = more potent) is -0.663.

Take TTTCTTAACAATTTCTTTCAAG: the sensor-assay potency score (higher = more potent) is -0.634.

The sequence TAGATTGATATTATGATCTTGA gave a sensor-assay potency score (higher = more potent) of 1.05.

For the sequence TTTCTTTCAAACAACATCCCAA, the sensor-assay potency score (higher = more potent) was 0.179.

With TTCTACAACAAATTTCATGTTT, the sensor-assay potency score (higher = more potent) was -0.238.

As for TTATGTTGCTGACTAACCCTGT, the sensor-assay potency score (higher = more potent) was 0.477.

TTTTATTTCATTATGGACCATA registered a sensor-assay potency score (higher = more potent) of -0.301.

Sequence TAGTAGACAGAAACTCTCGATT returned a sensor-assay potency score (higher = more potent) of -0.0895.

In the case of TCAAATAACAAAATCAGCCAGA, the sensor-assay potency score (higher = more potent) was -0.237.

Turning to TAGTAGTAGACAGAAACTCTCG, the sensor-assay potency score (higher = more potent) turned out to be 0.344.

Turning to TAATTGTGGTTGTATCAGCTGA, the sensor-assay potency score (higher = more potent) was -0.356.

Consider TACAAGACCATCATAGATCTTT, for which the sensor-assay potency score (higher = more potent) was 0.493.

Regarding TTCTACACTATACTAAATGTGT, the sensor-assay potency score (higher = more potent) is -0.488.

TTTGAATATTGTCTTGGTCAGT yielded a sensor-assay potency score (higher = more potent) of -0.551.

TTTAGCCACAAGCATGTCCTTG gave a sensor-assay potency score (higher = more potent) of -0.792.

Take TTTAGTTATCTACACCGACTGC: the sensor-assay potency score (higher = more potent) is -0.686.

Regarding TTCTATAGTATGACTTGGCTTT, the sensor-assay potency score (higher = more potent) was 0.162.

The target of another experiment is ARHGEF15. The experiment is described as above. The conditions noted are these: shRNA.
TGATCTTGCTGACAGCACCCAG gave a sensor-assay potency score (higher = more potent) of -1.42.

Take TTGCTGGAGGAGTATTCTGAGG: the sensor-assay potency score (higher = more potent) was -1.94.

Sequence TTGTGGAGAGGAGCCATTGTGG returned a sensor-assay potency score (higher = more potent) of -1.62.

On to TAGGATGTGAGGACAACGGCAG, for which the sensor-assay potency score (higher = more potent) stood at 0.25.

Regarding TATTCTGAGGAGCTTCATCAGG, the sensor-assay potency score (higher = more potent) is -0.865.

The sequence TTGCTAGAAACCGCTCGCTGAC had a sensor-assay potency score (higher = more potent) of -1.26.

The sequence TTGCACAGCCGGAAGCTCCTGC returned a sensor-assay potency score (higher = more potent) of -0.0952.

On to TTGGAGTAGTCGGTGGGTGGGG, for which the sensor-assay potency score (higher = more potent) is -0.515.

As for TTGCGCTCAGCAGTGGAGCGGT, the sensor-assay potency score (higher = more potent) is -0.34.

In the case of TAACTCAGTCAGCTCTCCCTGG, the sensor-assay potency score (higher = more potent) is -0.77.

TTTCGGGGTAGTTCTTGTGGAG displayed a sensor-assay potency score (higher = more potent) of -0.734.

In turn, ACATAATCCACATACACCGAGA yielded a sensor-assay potency score (higher = more potent) of -1.37.

A further experiment deals with ARIH1. Described as above. The conditions noted are these: shRNA.
Sequence TTTAACAGTCGATTGCACTCTA displayed a sensor-assay potency score (higher = more potent) of 0.745.

In the case of TATCCTGCAGAGAATCTTGGGA, the sensor-assay potency score (higher = more potent) came out at 0.446.

Take TTGGACTTTAACAACATGGTGG: the sensor-assay potency score (higher = more potent) stood at 0.0155.
